Results on 26 compounds are retold here after the supplement of paper PMC10037445.

In all, about 2,900 compounds were measured (“NF-kB SEAP reporter activity, fold change vs agonist alone”: median about 0.99, highest 2% from about 2.6 on). The entries come from a sample that favours the highest values as a whole.

Assay [1] deals with RAW-Dual. Description: NF-kB SEAP reporter activity, fold change vs agonist alone; cytotoxicity flag (confluency mask): not cytotoxic; higher = enhanced NF-kB activity. The gist of the method: (§1)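 RAW-Dual macrophages were seeded in DMEM at 50,000 cells/well in 384-well plates, given 50 nL of library stock by pin tool, and given a PRR agonist 1 h later. Plates were held at 37 °C, 5% CO2 for 20 hours, after which supernatant was read for IRF by QuantiLuc luminescence and for NF-κB by QuantiBlue absorbance at 620 nm. Reporter activity is expressed as fold change over wells that received agonist alone. A well was called cytotoxic when IncuCyte confluency fell below 70% of agonist controls in both mask sets.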

Assay [2] concerns RAW-Dual. In words: NF-kB SEAP reporter activity, fold change vs agonist alone; higher = enhanced NF-kB activity. Put shortly:
as §1

Assay [3] has as its system RAW-Dual. In words: NF-kB SEAP reporter activity, fold change vs agonist alone; cytotoxicity flag (confluency mask): cytotoxic (confluency <70% of control); higher = enhanced NF-kB activity. The gist of the method: as §1
Where [4] appears, read: agonist: ODN 1826 (TLR9) 0.5 ug/mL.
[5] abbreviates: agonist: Pam2CSK4 (TLR2/6) 0.1 ug/mL.
Setting [6] is: agonist: Pam3CSK4 (TLR2/1) 0.1 ug/mL.
Where [7] appears, read: library stock concentration (final ~1000-fold dilution): 10 mM, cytotoxicity flag (confluency mask): not cytotoxic, agonist: Imiquimod (TLR7) […].
[8] abbreviates: library stock concentration (final ~1000-fold dilution): 10 mM, cytotoxicity flag (confluency mask): not cytotoxic, agonist: MPLA (TLR4) […].
Setting [9] is: library stock concentration (final ~1000-fold dilution): 10 mM, cytotoxicity flag (confluency mask): cytotoxic (confluency <70% of control), agonist: Imiquimod (TLR7) […].
[10] abbreviates: library stock concentration (final ~1000-fold dilution): 10 mM, cytotoxicity flag (confluency mask): cytotoxic (confluency <70% of control), agonist: MPLA (TLR4) […].

On to `CCOC1OC(=O)CC1NC(=O)C1CCCN1C(=O)C(NC(=O)c1ccc(N)c(Cl)c1)C(C)(C)C` (stereo not drawn) (library stock concentration (final ~1000-fold dilution): 10 mM), for which the “NF-kB SEAP reporter activity” value in assay [1] (agonist: LPS (TLR4) 0.1 ug/mL) was found to be 0.973; in assay [1] (setting [4]), 1; in assay [1] (setting [5]), 1; in assay [1] (setting [6]), 0.976.
Regarding `CCOC1OC(=O)CC1NC(=O)C1CCCN1C(=O)C(NC(=O)c1ccc(N)c(Cl)c1)C(C)(C)C` (stereo not drawn), the “NF-kB SEAP reporter activity” value was found to be 0.911 in assay [2] (setting [7]) and 0.995 in assay [2] (setting [8]).
For `N#CC1CC2CC2N1C(=O)C(N)C12CC3CC(CC(O)(C3)C1)C2` (stereo not drawn), in that order: 0.914 and 0.875.
For `N#CC1CC2CC2N1C(=O)C(N)C12CC3CC(CC(O)(C3)C1)C2` (stereo not drawn) (library stock concentration (final ~1000-fold dilution): 10 mM), the “NF-kB SEAP reporter activity” value in assay [1] (agonist: LPS (TLR4) 0.1 ug/mL) is 1.1; in assay [1] (setting [4]) it was 0.964; in assay [1] (setting [5]), 0.892; in assay [1] (setting [6]), 1.05.
Turning to `CCn1c(-c2nonc2N)nc2c(C#CC(C)(C)O)ncc(OCC3CCCNC3)c21` (stereo not drawn), the “NF-kB SEAP reporter activity” value is 1.87 in assay [2] (setting [7]) and 1.95 in assay [2] (setting [8]).
As for `CCn1c(-c2nonc2N)nc2c(C#CC(C)(C)O)ncc(OCC3CCCNC3)c21` (stereo not drawn) (library stock concentration (final ~1000-fold dilution): 10 mM), the “NF-kB SEAP reporter activity” value was determined as 1.91 in assay [1] (agonist: LPS (TLR4) 0.1 ug/mL), 0.943 in assay [1] (setting [4]), 1.73 in assay [1] (setting [5]) and 1.89 in assay [1] (setting [6]).
The corresponding values for `CC(C)Cc1ccc(C(C)C(=O)O)cc1.NCCCCC(N)C(=O)O` (stereo not drawn) (library stock concentration (final ~1000-fold dilution): 10 mM water) are 1.42, 1.2, 1.54 and 1.39.
Turning to `CC(C)Cc1ccc(C(C)C(=O)O)cc1.NCCCCC(N)C(=O)O` (stereo not drawn), the “NF-kB SEAP reporter activity” value in assay [2] (library stock concentration (final ~1000-fold dilution): 10 mM water, cytotoxicity flag (confluency mask): not cytotoxic, agonist: Imiquimod (TLR7) […]) was 0.969; in assay [2] (library stock concentration (final ~1000-fold dilution): 10 mM water, cytotoxicity flag (confluency mask): not cytotoxic, agonist: MPLA (TLR4) […]), 1.08.
On to `CCCCc1nc2cc(/C=C/C(=O)NO)ccc2n1CCN(CC)CC` (library stock concentration (final ~1000-fold dilution): 10 mM), for which the “NF-kB SEAP reporter activity” value in assay [3] (agonist: LPS (TLR4) 0.1 ug/mL) was determined as 4.93; in assay [3] (setting [4]), 1.54; in assay [3] (setting [5]), 0.93; in assay [3] (setting [6]), 1.99.
`CCCCc1nc(-c2ccc(OCCCN(CC)CC)cc2)cn1-c1ccc(Oc2ccc(Cl)cc2)cc1`: the entries for the “NF-kB SEAP reporter activity” value in assay [2] (setting [9]) and in assay [2] (setting [10]) were 1.53 and 1.02, respectively.
Turning to `CCCCc1nc(-c2ccc(OCCCN(CC)CC)cc2)cn1-c1ccc(Oc2ccc(Cl)cc2)cc1` (library stock concentration (final ~1000-fold dilution): 10 mM), the “NF-kB SEAP reporter activity” value in assay [3] (agonist: LPS (TLR4) 0.1 ug/mL) is 0.281; in assay [3] (setting [4]), 0.683; in assay [3] (setting [5]), 0.225; in assay [3] (setting [6]) it was 0.192.
Regarding `CCCCc1nc2cc(/C=C/C(=O)NO)ccc2n1CCN(CC)CC`, the “NF-kB SEAP reporter activity” value in assay [2] (setting [9]) was determined as 2.43; in assay [2] (setting [10]), 2.67.
Regarding `CN1C2CCC1CC(OC(c1ccccc1)c1ccccc1)C2.CS(=O)(=O)O` (stereo not drawn), the “NF-kB SEAP reporter activity” value is 1.89 in assay [2] (setting [7]) and 1.29 in assay [2] (setting [8]).
Consider `CN1C2CCC1CC(OC(c1ccccc1)c1ccccc1)C2.CS(=O)(=O)O` (stereo not drawn) (library stock concentration (final ~1000-fold dilution): 10 mM), for which the “NF-kB SEAP reporter activity” value worked out at 1.24 in assay [1] (agonist: LPS (TLR4) 0.1 ug/mL), 0.721 in assay [1] (setting [4]), 0.896 in assay [1] (setting [5]) and 1.02 in assay [1] (setting [6]).
The corresponding values for `CC(NC(=O)CCC(F)(F)F)C(=O)NC1C(=O)N(CCO)c2ncccc2-c2ccccc21` (stereo not drawn) (library stock concentration (final ~1000-fold dilution): 10 mM) are 1.05, 0.863, 0.99 and 1.16.
Turning to `CC(NC(=O)CCC(F)(F)F)C(=O)NC1C(=O)N(CCO)c2ncccc2-c2ccccc21` (stereo not drawn), the figures for the “NF-kB SEAP reporter activity” value in assay [2] (setting [7]) and in assay [2] (setting [8]) were 0.822 and 1.06, respectively.
The corresponding values for `CNCCCC12CCC(c3ccccc31)c1ccccc12.Cl` are 1.4 and 1.37.
Take `CNCCCC12CCC(c3ccccc31)c1ccccc12.Cl` (library stock concentration (final ~1000-fold dilution): 10 mM): the “NF-kB SEAP reporter activity” value in assay [1] (agonist: LPS (TLR4) 0.1 ug/mL) is 1.55; in assay [1] (setting [4]) it was 0.443; in assay [1] (setting [5]), 0.537; in assay [1] (setting [6]) it was 0.603.
For the compound `CC(=O)c1ccc2c(c1)c1cc(C(C)=O)ccc1n2CCNC(C)C.Cl` (library stock concentration (final ~1000-fold dilution): 10 mM), the “NF-kB SEAP reporter activity” value in assay [3] (agonist: LPS (TLR4) 0.1 ug/mL) is 0.329; in assay [3] (setting [4]), 0.209; in assay [3] (setting [5]) it was 0.0686; in assay [3] (setting [6]), 0.155.
With `CC(=O)c1ccc2c(c1)c1cc(C(C)=O)ccc1n2CCNC(C)C.Cl`, the “NF-kB SEAP reporter activity” value came out at 0.156 in assay [2] (setting [9]) and 0.26 in assay [2] (setting [10]).
`CC1(C)OC2COC3(COS(N)(=O)=O)OC(C)(C)OC3C2O1` (stereo not drawn): the results for the “NF-kB SEAP reporter activity” value in assay [2] (setting [7]) and in assay [2] (setting [8]) were 0.928 and 0.824, respectively.
Regarding `CC1(C)OC2COC3(COS(N)(=O)=O)OC(C)(C)OC3C2O1` (stereo not drawn) (library stock concentration (final ~1000-fold dilution): 10 mM), the “NF-kB SEAP reporter activity” value in assay [1] (agonist: LPS (TLR4) 0.1 ug/mL) was found to be 0.898; in assay [1] (setting [4]), 1.01; in assay [1] (setting [5]) it was 0.955; in assay [1] (setting [6]), 1.12.
Consider `COc1c(O)c(C)cc2c1C(=O)c1c(O)cccc1C2=O`, for which the “NF-kB SEAP reporter activity” value is 0.981 in assay [2] (setting [7]) and 1.08 in assay [2] (setting [8]).
Regarding `COc1ccc(S(=O)(=O)Nc2cc(-c3c(O)ccc4ccccc34)c(O)c3ccccc23)cc1` (library stock concentration (final ~1000-fold dilution): 10 mM), the “NF-kB SEAP reporter activity” value in assay [1] (agonist: LPS (TLR4) 0.1 ug/mL) came out at 4.3; in assay [1] (setting [4]), 1.09; in assay [1] (setting [5]), 1.29; in assay [1] (setting [6]), 1.38.
As for `COc1ccc2cccc(CCNC(C)=O)c2c1` (library stock concentration (final ~1000-fold dilution): 10 mM), the “NF-kB SEAP reporter activity” value came out at 1.33 in assay [1] (agonist: LPS (TLR4) 0.1 ug/mL), 1.09 in assay [1] (setting [4]), 1.03 in assay [1] (setting [5]) and 1.19 in assay [1] (setting [6]).
With `COc1ccc(S(=O)(=O)Nc2cc(-c3c(O)ccc4ccccc34)c(O)c3ccccc23)cc1`, the figures for the “NF-kB SEAP reporter activity” value in assay [2] (setting [7]) and in assay [2] (setting [8]) were 1.17 and 1.61, respectively.
